Assay outcomes from PubChem BioAssay.
Rows were chosen to be rich in hits. Some 21% of all compounds tested hit in one or more screens of this group.
Shiga toxin inh – Shiga toxin inhibition; Vero cells, Shiga toxin protein synthesis inhibition reporter; inhibition, % at 38.7 µM; 9.2% of 290,000 active; in the data active = inhibition mostly above about 28%, no sharp cut-off; inactive = mostly below about 43%; note: 0% is about no effect
Cycloheximide cs – affects cycloheximide protein synthesis inhibition readout, counter-screen. cell reporter, cycloheximide protein synthesis inhibition counterscreen. 12% of 300,000 active. AID 2314. max response, %; in the data active = max response mostly above about 13%, no sharp cut-off; inactive = mostly below about 14%; note: read at 38.3 µM for the half of the compounds with a filed dose; 0% is about no effect
Pf growth 48h – inhibits P. falciparum growth in the first generation, 48 h; P. falciparum luciferase growth in erythrocytes, 48 h; Potency, µM (titrated, usually from 28.7 µM), for the others: at the highest dose activity change, negative = inhibition, actives largely listed as inhibitors; 5.9% of 310,000 active; AID 504832; note: potency is the fitted concentration of half-maximal effect; % is set by controls: 0 for no effect and ±100 for the full control effect
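Erythrocytes infected with P. falciparum carrying an integrated firefly luciferase reporter (2% hematocrit, 0.1% parasitemia final) were exposed to compounds in RPMI 1640 with 0.5% Albumax at 37 C, 5% CO2. Growth inhibition was scored as reduced luminescence.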
NS1 inh – influenza NS1 inhibition; Potency, µM (doses to about 46.1 µM), for the others: at the highest dose activity, positive = more growth; 0.4% of 270,000 active; AID 2326; calls by dose curve; note: potency is the fitted concentration of half-maximal effect; actives are rising curves; nearly all actives have a fitted effect of over 50% in size
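Recovery from NS1-induced slow growth read by OD600 in budding yeast switched to galactose assay medium (pH 6.0, -URA) at 1:100 dilution. Compound 23 nl per well; the matching strain lacking NS1 serves as control.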
SARS PLP yeast – blocks SARS-CoV papain-like protease in a yeast assay; S. cerevisiae expressing SARS-CoV PLpro, growth rescue; Potency, µM (doses to about 32.9 µM), for inactives: top-dose activity, positive = growth rescue, hits mostly activators; 0.19% of 330,000 active; calls by dose curve; note: potency is the fitted concentration of half-maximal effect; 0% is about no effect; nearly all actives have a fitted effect of over 55% in size
Pf growth 96h – P. falciparum growth inhibition at 96 hour, primary screen for plastid delayed-death inhibitors; Potency, µM (series often up to 28.7 µM), without a hit: top-dose activity change, negative = inhibition, usual class: inhibitors; P. falciparum luciferase reporter growth, 96 h; 6.9% of 320,000 active; note: potency is the fitted concentration of half-maximal effect; % is set by controls: 0 for no effect and ±100 for the full control effect
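Two parasite generations (96 h, 37 C, 5% CO2) of compound exposure in infected erythrocytes (0.05% parasitemia, 2% hematocrit). Luciferase-reporter P. falciparum; decreased luminescence indicates inhibited growth, aimed at apicoplast-acting delayed death.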
Active calls of the source: *; i = inactive; ? = inconclusive; . = no result shown; + = active, no number; [ ] = another dose, or the depositor's remark. Unless noted, calls come from the whole dose curve; as a rule, active = well fitted inhibition curve with a large enough effect; inconclusive = small, poorly fitted or top-dose-only effect, or another doubt; inactive = no such curve, though single readings can be large or run the other way.

SMILES | Shiga toxin inh | Cycloheximide cs | Pf growth 48h | NS1 inh | SARS PLP yeast | Pf growth 96h
CCc1ccc(OCC(=O)NCCOc2ccccc2)cc1 | 66 | 27* | . | -94% | 1% | 6%
C[n+]1cnc(-c2ccccc2)cc1-c1ccccc1 | -2 | -3 | -6% | -2% | -4% | -9%
CCN(CC)S(=O)(=O)c1ccc(O)c(C(=O)OCC(=O)NC23CC4CC(CC(C4)C2)C3)c1 | . | . | . | . | -16% | .
CCN(CC(=O)NCc1ccc(Cl)cc1)C(=O)CSc1cc(C)ccc1C | . | . | ? | . | 5% | 4%
O=C1NC(=Nc2ccccc2)S/C1=C\c1cccn1-c1ccccc1 | 61* | 47* | . | 5% | -16% | ?
CC(=O)Nc1ccc(C(=O)N/N=C/c2ccc(F)cc2)cc1 | -3 | 4 | 58% | . | 4% | ?
O=C(Nc1ccccc1)c1ccccc1N=Cc1ccccc1O | + | 47* | 77% | 0% | -24% | 70%
O=C(N/N=C\c1ccc(Sc2ccccn2)o1)c1cccc(F)c1 | 62 | 18* | -5% | -11% | -7% | 22%
Cc1ccc2oc(-c3ccc(NC(=O)CC(C)C)cc3)nc2c1 | 143* | 34* | 152% | 0% | -4% | 132%
Cc1ccc(C)c(NC(=O)C2CCCN2C(=O)NC2CCCCC2)c1 (configuration not stated) | -4 | -2 | -14% | 8% | 3% | 37%
COc1ccc(-n2nnnc2SCC(=O)Nc2ccc(OC)cc2OC)cc1 | -8 | 1 | 0% | -7% | 1% | 0%
COc1cc(CC(=O)OCC(=O)N2CC(=O)Nc3ccccc32)cc(OC)c1OC | -3 | 1 | 66% | 4% | -7% | ?
COC(=O)C(=Nc1ccccc1)/C(C(=O)C(=O)N(C)c1ccccc1)=C(\O)c1ccccc1 | 119* | 44* | 34% | 8% | 0% | 87%
CN(C(=O)c1ccc(OC2CCN(CCc3ccccc3)CC2)cc1)C1CCOC1 (configuration not stated) | -23 | -3 | -5% | 5% | -1% | ?
COc1ccc(-c2ccc(C)cc2)cc1[C@H]1[C@@H]2C=CCC[C@@]2(C)C(=O)N1Cc1ccccc1 | -11 | -1 | 12µM* | 2% | -2% | ?
COc1cc(C#Cc2c(-c3ccccc3)n(C)c3ccccc23)cc(OC)c1 | -6 | 2 | ? | 16% | -5% | 12µM*
Cc1cc(=O)oc2cc(NC(=O)c3ccccc3Cl)ccc12 | 86* | 40* | 131% | 2% | -2% | 137%
O=C1NC(c2ccccc2)=N/C1=C/c1ccco1 | 72* | 39* | 35% | 6% | 12% | ?
Cc1nc(NC(=S)NC(=O)c2cccs2)ccc1Br | 32* | 31* | -3% | 12% | 10% | ?
CCC(C)NC(=O)CCc1c(C)nc2c(c(C)nn2-c2ccccc2)c1C (configuration not stated) | -6 | -3 | ? | 0% | -1% | -16%
C=CC[N+]1(CC#Cc2ccccc2)CCCC1 | 26 | -4 | ? | 5% | 0% | 20%
O=C(O)c1cccc(NCc2cccnc2)c1 | 17 | 0 | . | 5% | 6% | 40%
COc1cccc(OCc2cc(C(=O)N3CCN(C)C(c4ccccc4)C3)no2)c1 (configuration not stated) | 77* | 32* | 2% | -39% | -9% | ?
O=C(c1ccc2c(=O)n3c(nc2c1)CCCCC3)N1CCN(c2cccc(Cl)c2)CC1 | 17 | -1 | ? | -1% | -7% | 0%
Nn1c(SCc2ccccc2F)nnc1-c1ccncc1 | 80* | 32* | 23% | 6% | 1% | 35%
SMILES | Shiga toxin inh | Cycloheximide cs | Pf growth 48h | NS1 inh | SARS PLP yeast | Pf growth 96h
O=C1NC(=O)C(=Cc2ccc(SC3CCCCC3)o2)C(=O)N1 | 51* | 12 | 23% | . | 3% | -38%[5.75 µM]
CCN(CC)c1ccc(/C=C(\C#N)C(=O)NCc2ccccc2)cc1 | -7 | -2 | ? | -2% | -7% | 87%
COc1ccccc1NS(=O)(=O)c1cc(NC(=O)COc2ccccc2F)ccc1N1CCOCC1 | . | . | . | . | 2% | .
Cc1ccc(C(=O)Nc2nnc(SCC(=O)N3CCCc4ccccc43)s2)cc1 | 49* | 33* | ? | 9% | -30% | -67%
C/C(=N\NC(=O)c1ccoc1C)c1ccc(Cl)s1 | 87* | 41* | 66% | -23% | 3% | -12%
COc1cc2ncc(S(=O)(=O)c3ccccc3)c(N3CCCC(C)C3)c2cc1OC (configuration not stated) | -4 | 0 | ? | -51% | 29% | 11%
Cc1cc(C)n(-c2cc(N3CCN(C(=O)c4ccc(C(C)(C)C)cc4)CC3)ccc2[N+](=O)[O-])n1 | -11 | 7 | 4.7µM* | 15% | 1% | 9.3µM*
O=C(N/N=C/c1cn(-c2ccccc2)nc1-c1cccs1)c1ccc(Cl)cc1 | 8 | -3 | ? | 22% | -3% | ?
